Each structure is given as a SMILES string. Where “and” joins values, the source holds several entries; their conditions need not be identical. Identical values can stand only once. The panel holds about 83,000 compounds, 20% with a hit somewhere; the sample as a whole holds those more often.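 Compound tested at a single concentration for 48 hours in 96-well plates; a percent growth value below 10 was scored as active.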 Calls of active or inactive are those of the source.

The assay concerns MDA-MB-468 breast. The experiment in a line: NCI-60 one-dose screen, 48 h (100 = growth as untreated, 0 = no growth, -100 = all killed). Conditions: 10 µM unless noted.
As to `C=COC(=O)CCCCCCCCC`, the growth is 100% (inactive). Take `O=C1c2ccccc2C(=O)c2sc(Nc3cccc(Cl)c3)nc21`: the growth was 13.2% (inactive).

Take `COc1cnc2c(c1)C(=O)c1c-2n(CCCNC2=NCCS2)c(=O)c2cc(F)ccc12`: the growth was -17.6% (active).

As to `C(=C\c1ccncc1)/c1ccncc1`, the growth is 92.6% (inactive).

As for `c1ccc2c(CC3=NCCN3)cccc2c1`, the growth is 92.3% (inactive) and 101% (inactive). Take `Oc1[nH]c2ccccc2c1/C=c1/ccc2c(c1)N=C(c1ccc(C(F)(F)F)cc1)N=2`: the growth is 43.6% (inactive). In the case of `CNC(=O)c1cc(Oc2ccc(NC(=O)Nc3cc(C(C)(C)C)nn3-c3ccc4ncccc4c3)c(F)c2)ccn1` it was -61.8% (active); in that of `COC1/C=C/OC2(C)Oc3c(C)c(O)c4c(O)c(c(/C=N/N(c5ccccc5)c5ccccc5)c(O)c4c3C2=O)NC(=O)C(C)=C/C=C/C(C)C(O)C(C)C(O)C(C)C(OC(C)=O)C1C` (stereo not given), -44.7% (active). In the case of `Cc1c(O)cc(-c2cnc(N/N=C/c3ccccc3)s2)c(O)c1C` it was 61.6% (inactive); in that of `N/C(=N\c1nc2c(Br)cccc2s1)C(Br)Br`, -58.8% (active); in that of `CCc1ccccc1-n1c(-c2ccc(OC)cc2)cc(-c2ccc(OC)cc2)c(C#N)c1=O`, 96.9% (inactive). Turning to `N=C(N)c1ccc(-c2ccc(-c3ccc4ccccc4c3)s2)cc1`, the growth was 101% (inactive). For the compound `Cc1ccc(Nc2nc(NCCO)c3ccccc3n2)cc1C`, the growth was 32.9% (inactive). The figure for `COc1ccc(OC)c(-c2ccc(-c3ccccc3N)c3[nH]c4ccccc4c23)c1` is 72.1% (inactive). As for `COC(=O)[C@@H](Cc1c[nH]c2ccccc12)NC[C@@H](O)CN1C(=O)/C(=C\c2cc(OC)c(OC)c(OC)c2)c2ccccc21`, the growth was 37.9% (inactive). On to `O=C(/C=C/C12c3ccccc3C(c3ccccc31)C1C(=O)NC(=O)C12)c1ccccc1` (stereo not given), for which the growth was 9.65% (active). The figure for `Oc1c(Br)c(Br)c(O)c(Br)c1Br` is 102% (inactive); for `COC1/C=C/OC2(C)Oc3c(C)c(O)c4c(O)c(c(/C=N/Nc5ccc([N+](=O)[O-])cc5[N+](=O)[O-])c(O)c4c3C2=O)NC(=O)C(C)=C/C=C/C(C)C(O)C(C)C(O)C(C)C(OC(C)=O)C1C` (stereo not given) it is -54.5% (active); for `COC(=O)c1nc(=S)[nH]c(C(=O)OC)c1C(=O)c1ccc(Cl)c(Cl)c1` it is 105% (inactive). In the case of `COc1ccc(C(=O)c2cc3c(N)c(C(=O)Nc4cccc5ccccc45)sc3nc2C)cc1` it was -0.26% (active). The figure for `COc1cc(-c2c3c(cn2CCN2CCCCC2)-c2oncc2CC3)cc(OC)c1OC` is 94.6% (inactive). In the case of `COc1ccc(-c2cc(-c3c(C)oc4cc5occc5c(OC)c4c3=O)nc(N)c2C#N)cc1OC`, the growth is 76.2% (inactive). In the case of `NC(N)=NS(=O)(=O)c1ccc(NC2=C(I)C(=O)c3ncccc3C2=O)cc1` it was 94.1% (inactive); in that of `NC(CSSCC(N)C(=O)O)C(=O)O` (stereo not given), -17% (active); in that of `COc1ccc(Cn2cnc3cc(C(=O)Nc4cccc5ccccc45)ccc32)c(OC)c1`, -31.6% [30 µM] (active). The figure for `Cc1cn(-c2cc(C(=O)Nc3cccc(-n4ccc5c(NC(=O)c6ccccc6)nccc54)c3)cc(C(F)(F)F)c2)cn1` is -9.97% (active); for `Oc1ccccc1C=Nc1ccccc1N=Cc1ccccc1O.[Cu+2]` it is 47.5% (inactive); for `Cc1cc(NCC(=O)Nc2ccc(-c3nc4ccccc4s3)cc2)no1` it is -46.7% (active). Regarding `Cc1cc(=O)oc2cc(OC(=O)CN3CCN(C)CC3)ccc12`, the growth is 101% (inactive). The figure for `C/C(=C\c1cc(Cl)ccc1OCC(=O)O)[N+](=O)[O-]` is 112% (inactive). In the case of `CCOC(=O)c1cc(C#N)n2ccc3ccccc3c12` it was 98.4% (inactive).

As for `COc1cc2c(Nc3ccc(NC(=O)Nc4ccc(Cl)c(C(F)(F)F)c4)c(Cl)c3)ncnc2cc1OCCCN1CCN(C)CC1`, the growth is -70.1% (active). The figure for `COc1cc(NCCCCCN=C(N)NC(N)=NC(C)C)c2ncccc2c1` is -63.5% (active); for `Cc1nn(-c2ccc(Cl)cc2)c2nc3c(nc12)C(=O)c1ccccc1-3` it is 49.2% (inactive).

`COc1cc2oc(-c3cccc(C(=O)Nc4ccc(Br)cc4)c3)cc(=O)c2c(OC)c1OC`: the growth was 64.3% (inactive). Regarding `C=CCn1c(SCC(=O)Nc2cccc(C(=O)/C=C/c3ccc(C)cc3)c2)nc2ccccc2c1=O`, the growth is 76.3% (inactive).

For the compound `CCCC(CCC)(C(N)=O)C(=O)O`, the growth was 105% (inactive). In the case of `N#Cc1c(N)n2c(nc1=Nc1ccc([N+](=O)[O-])cc1)sc1cc(Cl)ccc12` it was 79.5% (inactive); in that of `CCCCCCCCC(C)OC(=O)c1nn(C(C)=O)c2ccccc12` (stereo not given), 96.8% (inactive). With `CCN(CC)CCCC(C)Nc1ccnc2cc(Oc3ccccc3)ccc12` (stereo not given), the growth was 31.5% (inactive) and 70.2% (inactive).

These data come from PubChem BioAssay (NCI).
